Screens deposited in PubChem by National Center for Advancing Translational Sciences (NCATS).
Tau fibril FP: qHTS for Inhibitors of Tau Fibril Formation, Fluorescence Polarization; actives 0.39% (n = 280,000); Potency, µM (doses to about 57.7 µM), inactives show at the top dose activity, negative = inhibition, actives largely listed as inhibitors; Microtubule-associated protein tau (Homo sapiens), P10636; K18 P301L tau heparin fibrillization, Alexa594 FP, 6 h; AID 1468, 2008; note: potency is the fitted concentration of half-maximal effect; nearly all actives have a fitted effect of over 55% in size
Target sequence (P10636 561-689 P618L limits assumed): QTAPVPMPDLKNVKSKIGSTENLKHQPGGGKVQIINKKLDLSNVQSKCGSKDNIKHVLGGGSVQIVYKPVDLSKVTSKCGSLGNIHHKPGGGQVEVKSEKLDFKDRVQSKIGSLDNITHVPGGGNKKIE
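Steps: dispense K18 P301L tau (15 uM plus 0.24 uM Alexa 594 tracer, final) in pH 7 sodium acetate; add compound; add heparin (20 uM final); incubate 6 hr, 37 C; add ThT (30 uM final); after 1 hr ambient, read FP.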
Tau fluor counter: Counterscreen qHTS for Inhibitors of Tau Fibril Formation, Fluorescence Polarization. tau K18 P301L Alexa594 fluorescence, heparin fibrillization. Potency, µM (highest dose often 57.7 µM), for inactives: top-dose activity change, negative = decrease. actives 0.93% (n = 280,000). AID 1463, 2008; note: potency is the fitted concentration of half-maximal effect; nearly all actives have a fitted effect of over 55% in size
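Human K18 P301L tau (15 uM unlabeled plus 0.24 uM Alexa 594-labeled, final) in 100 mM sodium acetate pH 7 was mixed with compound and 20 uM heparin and incubated 6 hr at 37 C.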
FBPA coupling cs: qHTS Assay for Inhibitors of Fructose-1,6-bisphosphate Aldolase from Giardia Lamblia: Coupling assay counterscreen | actives 0.67% (n = 290,000) | AID 2472, 2010 | activity change, negative = inhibition, % at 58.2 µM, hits read low | coupling enzyme system counterscreen, AmpLite Red fluorescence; in the data active = activity change below about -30%
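Counterscreen lacking aldolase: glyceraldehyde-3-phosphate coupling-enzyme reagent preincubated 10 min at RT with compound (at 57.5 uM final), then substrate/coupling system with AmpLite Red added; fluorescence read at 525/598 nm after 20 min RT.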
Tau ThT inhib: qHTS for Inhibitors of Tau Fibril Formation, Thioflavin T Binding; recombinant tau K18 P301L, heparin-induced fibrillization, ThT fluorescence; actives 2.1% (n = 270,000); Potency, µM (series often up to 57.4 µM), inactives show at the top dose activity, negative = inhibition, most hits filed as inhibitors; AID 1460, 2008; note: potency is the fitted concentration of half-maximal effect; nearly all actives have a fitted effect of over 55% in size
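Using a mix of unlabeled (15 uM) and Alexa 594-labeled (0.24 uM) tau K18 P301L, heparin-triggered fibrillization over 6 hr at 37 C was scored by ThT fluorescence.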
Sfp PPTase inh: qHTS Assay for Inhibitors of Bacillus subtilis Sfp phosphopantetheinyl transferase (PPTase); Biochemical Sfp PPTase activity, qHTS; Potency, µM, inactives show largest response in the series, negative = inhibition, hits mostly inhibitors; actives 3.5% (n = 310,000); AID 1490, 2009;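 note: the enzyme is Sfp with the accession as filed and its product quenches rhodamine fluorescence; potency is the fitted concentration of half-maximal effect; 0% = enzyme reaction without inhibitor and -100% = no enzyme wells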
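Sfp 15 nM + cpd, 15 min RT; start w/ rhodamine-CoA 5 uM, BHQ-2-YbbR 12.5 uM (final); 50 mM Hepes pH 7.6, 10 mM MgCl2, 0.01% NP-40, 0.01% BSA; read 525/598 nm at 0 and 30 min.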
Starred values were filed as active, the others as inactive; ! = not confirmed by another sample; [ ] = another dose, or the depositor's remark. Compounds with a hit are over-represented: about 5.2% of the library has one in this group of screens. Unless noted, calls come from the whole dose curve; as a rule, active = well fitted curve in the direction sought with a large enough effect; inconclusive = small, poorly fitted or top-dose-only effect, or another doubt; inactive = no such curve, though single readings can be large; an effect the other way counts as inactive or inconclusive. Unless noted, % is set by controls: 0 for no effect and ±100 for the full control effect.

For O=C1S/C(=C\c2ccc(N3CCOCC3)o2)C(=O)N1Cc1ccc(F)cc1 the results were Tau fibril FP -3%, Tau fluor counter -4%, FBPA coupling cs -36*, Tau ThT inhib -16% and Sfp PPTase inh 2µM*.
Screening O=[N+]([O-])c1cccc(/C=N/N=C\c2ccccc2)c1 returned FBPA coupling cs 2 and Sfp PPTase inh 18%.
`Nc1nsc2ccccc12` gave Tau fibril FP inconclusive, Tau fluor counter -17%, FBPA coupling cs 2, Tau ThT inhib 13µM* and Sfp PPTase inh inconclusive.
For CCCCNC(=O)C1C2C=CC(C2)C1C(=O)O (stereo not drawn) the results were Tau fibril FP -5%, Tau fluor counter -2%, FBPA coupling cs 3, Tau ThT inhib 3% and Sfp PPTase inh -6%.
`O=C1OC(Nc2cc(Br)cc3cccnc23)c2ccccc21` (stereo not drawn) gave Tau fibril FP 7%, Tau fluor counter -8%, FBPA coupling cs -40*, Tau ThT inhib -16% and Sfp PPTase inh inconclusive.
For NC(N)=NC(=O)Cc1c(Cl)cccc1Cl the results were Tau fibril FP inconclusive, Tau fluor counter -7%, FBPA coupling cs -11, Tau ThT inhib -3% and Sfp PPTase inh 89µM*!.
For O=C(Nc1ccccc1)Nc1ccc(Oc2cccnc2)nc1 the results were Tau fibril FP 3%, Tau fluor counter -7%, FBPA coupling cs -2, Tau ThT inhib 8% and Sfp PPTase inh 0%.
Screening Cc1c(Nc2cc(Cl)c3nonc3c2[N+](=O)[O-])c(=O)n(-c2ccccc2)n1C returned Tau fibril FP inconclusive, Tau fluor counter 10µM*[quencher], FBPA coupling cs -6, Tau ThT inhib 4µM* and Sfp PPTase inh inconclusive.
CCOC(=O)c1sc(=S)n(C)c1NC(=O)c1cccc(Br)c1 was read as Tau fibril FP -14%, Tau fluor counter -23%, FBPA coupling cs 1, Tau ThT inhib inconclusive and Sfp PPTase inh 18µM*.
Screening Cc1ccc(NC(=O)CCS(=O)(=O)c2cc(Br)cc3c2N(C(=O)C2CC2)CC3)cc1 returned Tau fibril FP -7%, Tau fluor counter -11% and Tau ThT inhib -3%.
Screening CCCNC(=O)OC[C@@H]1O[C@H](CCO/N=C(\C)CCC(=O)OC[C@@H]2O[C@H](c3ccccc3)C=C[C@@H]2Oc2ccc(OC)cc2)C=C[C@@H]1Oc1ccc(OC)cc1 returned Tau fibril FP -3%[11.6 µM], Tau fluor counter -11%[11.6 µM], FBPA coupling cs -4, Tau ThT inhib -7%[11.5 µM] and Sfp PPTase inh 11%.
Nc1nc(Nc2ccccc2)nc(NCc2ccccc2)c1[N+](=O)[O-] was read as Tau fibril FP inconclusive, Tau fluor counter inconclusive, FBPA coupling cs -1, Tau ThT inhib inconclusive and Sfp PPTase inh -16%.
C#CCOC(=O)NC(/C=C/CCCC)c1ccccc1 (stereo not drawn) was read as Tau fibril FP 0%, Tau fluor counter -14%, FBPA coupling cs -2, Tau ThT inhib -7% and Sfp PPTase inh 20%.
Screening CCc1nnc(NC(=O)CN2C(=O)/C(=C/c3cc(OC)c(OC)c(OC)c3)SC2=S)s1 returned Tau fibril FP inconclusive, Tau fluor counter inconclusive, FBPA coupling cs 9, Tau ThT inhib 7.9µM* and Sfp PPTase inh 50µM*.
For CC(=O)Nc1nc(C)c(-c2csc(Nc3cccc(C(C)=O)c3)n2)s1 the results were FBPA coupling cs -10 and Sfp PPTase inh -9%.
`Cc1cccc2nc(CSCc3ccco3)cn12` gave Tau fibril FP -6%, Tau fluor counter -6%, FBPA coupling cs 2, Tau ThT inhib inconclusive and Sfp PPTase inh 32µM*.
`COc1cc(OC)c(-c2c3cc(O)c(=O)cc-3oc3cc(O)c(O)cc23)cc1OC` gave Tau fibril FP inconclusive, Tau fluor counter -24%, FBPA coupling cs -17, Tau ThT inhib 13µM* and Sfp PPTase inh 16µM*.
